Laboratory results from the supplement of paper PMC11732987, “Enantioselective OTUD7B fragment discovery through chemoproteomics screening and high-throughput optimisation” (Communications Chemistry, 2025).

Columns and labels:
Test in all cases: log2 ratio of Biotin-Ahx-Ub-VS probe labelling (fragment/DMSO); higher = less target engagement (more negative = stronger competition), active = hit call of the paper (q ≤ 0.05, log2 ratio ≤ -1)
Conditions in all cases: compound concentration: 200 uM; treatment time: 3 h
OTUD6B = target: T1, OTUD6B (UniProt Q8N6M0)
T1 sequence (whole entry): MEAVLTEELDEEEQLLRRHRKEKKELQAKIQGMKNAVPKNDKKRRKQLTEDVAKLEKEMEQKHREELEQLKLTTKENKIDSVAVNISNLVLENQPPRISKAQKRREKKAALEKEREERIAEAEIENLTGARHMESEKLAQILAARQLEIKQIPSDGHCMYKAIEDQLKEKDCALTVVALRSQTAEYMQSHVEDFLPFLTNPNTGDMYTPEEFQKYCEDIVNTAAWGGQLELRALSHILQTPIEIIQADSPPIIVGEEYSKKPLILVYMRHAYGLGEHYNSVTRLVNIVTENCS
How it was run: (§1)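 HEK293T lysate, 495 µg per sample in Tris/CHAPS/IGEPAL buffer with protease inhibitors, was treated in triplicate with fragment at 200 µM or vehicle for 3 h and then with Biotin-Ahx-Ub-VS at 0.5 µM final for 1 h. Labelled DUBs were NeutrAvidin-enriched, digested with LysC and trypsin, and run by diaPASEF LC-MS/MS. Spectronaut label-free quantities were global-median-normalised, and values are average log2 fragment/vehicle ratios by unpaired t-test on proteins with ≥2 unique peptides.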

OTUD7B = target: T2, OTUD7B (UniProt Q6GQQ9)
T2 sequence (whole entry): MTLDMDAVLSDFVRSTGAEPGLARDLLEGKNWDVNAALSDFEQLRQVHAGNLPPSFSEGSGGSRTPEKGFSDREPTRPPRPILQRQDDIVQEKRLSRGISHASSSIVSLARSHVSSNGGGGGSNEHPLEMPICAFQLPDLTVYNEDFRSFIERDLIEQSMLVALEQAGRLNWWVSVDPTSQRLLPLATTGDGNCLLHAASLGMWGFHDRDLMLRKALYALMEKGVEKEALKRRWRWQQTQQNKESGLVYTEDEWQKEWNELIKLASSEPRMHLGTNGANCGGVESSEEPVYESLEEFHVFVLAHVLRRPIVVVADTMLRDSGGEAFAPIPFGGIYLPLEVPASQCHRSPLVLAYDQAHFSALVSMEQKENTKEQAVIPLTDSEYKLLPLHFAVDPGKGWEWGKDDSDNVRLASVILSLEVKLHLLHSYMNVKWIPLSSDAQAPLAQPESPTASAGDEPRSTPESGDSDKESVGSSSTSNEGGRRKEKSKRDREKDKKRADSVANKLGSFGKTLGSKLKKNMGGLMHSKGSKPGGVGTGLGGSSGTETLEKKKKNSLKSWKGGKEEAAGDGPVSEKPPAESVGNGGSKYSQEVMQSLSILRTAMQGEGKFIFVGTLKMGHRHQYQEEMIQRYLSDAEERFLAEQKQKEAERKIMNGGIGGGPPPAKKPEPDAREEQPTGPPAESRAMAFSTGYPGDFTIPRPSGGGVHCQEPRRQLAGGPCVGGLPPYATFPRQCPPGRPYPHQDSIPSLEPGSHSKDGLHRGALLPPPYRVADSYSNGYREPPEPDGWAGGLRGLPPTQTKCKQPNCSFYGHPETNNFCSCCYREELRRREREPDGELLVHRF
How it was run: as §1

PRPF8 = PRPF8 (UniProt Q6P2Q9)
How it was run: as §1

PSMD7 = target: T3, PSMD7 (UniProt P51665)
T3 sequence (whole entry): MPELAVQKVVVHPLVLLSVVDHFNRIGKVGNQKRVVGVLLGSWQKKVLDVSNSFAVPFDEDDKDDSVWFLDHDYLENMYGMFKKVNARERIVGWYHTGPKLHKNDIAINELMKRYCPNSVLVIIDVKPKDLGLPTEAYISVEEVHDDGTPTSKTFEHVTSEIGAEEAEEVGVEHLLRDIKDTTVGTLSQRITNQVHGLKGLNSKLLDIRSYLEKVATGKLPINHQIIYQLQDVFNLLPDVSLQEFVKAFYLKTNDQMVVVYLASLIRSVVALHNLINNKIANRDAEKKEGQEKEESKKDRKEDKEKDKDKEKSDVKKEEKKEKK
How it was run: as §1

UCHL1 = UCHL1 (UniProt P09936)
Sequence of UCHL1 (P09936 whole entry, looked up): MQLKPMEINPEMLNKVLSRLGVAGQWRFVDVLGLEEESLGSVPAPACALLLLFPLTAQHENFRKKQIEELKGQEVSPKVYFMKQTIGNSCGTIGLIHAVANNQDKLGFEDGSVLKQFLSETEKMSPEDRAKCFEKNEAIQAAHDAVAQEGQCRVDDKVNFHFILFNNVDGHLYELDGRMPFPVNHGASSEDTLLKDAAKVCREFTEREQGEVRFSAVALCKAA
How it was run: as §1

UCHL3 = target: T4, UCHL3 (UniProt P15374)
T4 sequence (whole entry): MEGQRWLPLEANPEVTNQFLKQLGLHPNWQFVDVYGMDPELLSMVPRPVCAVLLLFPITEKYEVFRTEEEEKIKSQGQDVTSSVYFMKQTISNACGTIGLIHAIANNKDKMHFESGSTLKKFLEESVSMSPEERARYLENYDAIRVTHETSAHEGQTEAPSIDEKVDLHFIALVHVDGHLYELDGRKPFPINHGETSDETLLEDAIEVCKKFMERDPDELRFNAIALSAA
How it was run: as §1

UCHL5 = target: T5, UCHL5 (UniProt Q9Y5K5)
T5 sequence (whole entry): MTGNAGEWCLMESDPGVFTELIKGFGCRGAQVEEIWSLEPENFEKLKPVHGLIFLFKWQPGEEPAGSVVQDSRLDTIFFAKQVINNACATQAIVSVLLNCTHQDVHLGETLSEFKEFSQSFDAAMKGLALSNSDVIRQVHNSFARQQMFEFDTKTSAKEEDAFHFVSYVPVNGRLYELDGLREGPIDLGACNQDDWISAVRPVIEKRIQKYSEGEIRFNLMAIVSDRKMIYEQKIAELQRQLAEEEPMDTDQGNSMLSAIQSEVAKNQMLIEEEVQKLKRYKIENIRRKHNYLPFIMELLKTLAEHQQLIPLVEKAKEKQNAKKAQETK
How it was run: as §1

USP10 = USP10 (UniProt Q14694)
Sequence of USP10 (Q14694 whole entry): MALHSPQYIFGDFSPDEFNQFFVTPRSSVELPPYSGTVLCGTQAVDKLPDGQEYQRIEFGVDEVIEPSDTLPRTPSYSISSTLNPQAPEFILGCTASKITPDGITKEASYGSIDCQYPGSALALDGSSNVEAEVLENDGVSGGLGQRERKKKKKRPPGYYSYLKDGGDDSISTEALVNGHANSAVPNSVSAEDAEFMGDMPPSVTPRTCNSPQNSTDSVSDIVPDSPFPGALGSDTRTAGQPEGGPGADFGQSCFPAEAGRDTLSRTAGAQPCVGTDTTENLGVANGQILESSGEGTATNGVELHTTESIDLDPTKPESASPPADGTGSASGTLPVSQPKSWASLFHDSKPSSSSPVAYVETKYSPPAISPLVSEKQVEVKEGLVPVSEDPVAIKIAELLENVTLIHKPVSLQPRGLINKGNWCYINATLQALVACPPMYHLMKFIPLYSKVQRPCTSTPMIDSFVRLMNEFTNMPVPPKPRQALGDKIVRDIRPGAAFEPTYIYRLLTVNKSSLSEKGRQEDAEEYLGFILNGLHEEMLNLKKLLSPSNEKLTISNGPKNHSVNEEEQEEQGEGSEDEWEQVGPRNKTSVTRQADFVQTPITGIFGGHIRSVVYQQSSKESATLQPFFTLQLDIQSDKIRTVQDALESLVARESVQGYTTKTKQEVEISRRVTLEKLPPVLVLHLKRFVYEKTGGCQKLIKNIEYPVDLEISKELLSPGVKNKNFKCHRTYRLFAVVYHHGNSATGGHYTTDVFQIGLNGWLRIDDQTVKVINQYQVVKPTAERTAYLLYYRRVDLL
How it was run: as §1

USP15 = target: T6, USP15 (UniProt Q9Y4E8)
T6 sequence (whole entry): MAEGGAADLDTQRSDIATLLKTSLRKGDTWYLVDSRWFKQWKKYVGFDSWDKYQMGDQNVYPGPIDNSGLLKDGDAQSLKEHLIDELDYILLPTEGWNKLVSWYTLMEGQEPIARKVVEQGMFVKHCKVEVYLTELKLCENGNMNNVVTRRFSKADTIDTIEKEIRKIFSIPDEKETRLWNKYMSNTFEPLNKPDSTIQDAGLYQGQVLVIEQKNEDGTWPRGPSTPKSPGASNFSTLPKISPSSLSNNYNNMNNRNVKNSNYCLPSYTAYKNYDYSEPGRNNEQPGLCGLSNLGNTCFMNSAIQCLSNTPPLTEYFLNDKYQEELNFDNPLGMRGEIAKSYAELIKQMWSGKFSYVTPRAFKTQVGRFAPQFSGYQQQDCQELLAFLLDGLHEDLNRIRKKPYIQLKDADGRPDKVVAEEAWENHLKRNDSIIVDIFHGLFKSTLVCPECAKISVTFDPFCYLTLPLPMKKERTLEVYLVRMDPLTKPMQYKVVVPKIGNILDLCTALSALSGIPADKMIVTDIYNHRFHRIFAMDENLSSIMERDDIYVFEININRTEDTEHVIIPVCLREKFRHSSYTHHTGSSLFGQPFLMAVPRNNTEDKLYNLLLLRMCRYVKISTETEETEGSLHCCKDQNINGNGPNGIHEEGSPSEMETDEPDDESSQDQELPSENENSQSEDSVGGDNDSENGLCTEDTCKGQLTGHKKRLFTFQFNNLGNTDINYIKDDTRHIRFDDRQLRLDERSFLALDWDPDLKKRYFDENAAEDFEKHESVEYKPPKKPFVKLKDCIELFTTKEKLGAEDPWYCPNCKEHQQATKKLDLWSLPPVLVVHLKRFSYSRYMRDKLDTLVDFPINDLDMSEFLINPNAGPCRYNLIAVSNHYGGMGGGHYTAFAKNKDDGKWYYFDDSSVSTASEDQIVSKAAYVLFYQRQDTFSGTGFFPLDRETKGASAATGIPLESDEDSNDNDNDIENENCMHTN
How it was run: as §1

USP16 = USP16 (UniProt Q9Y5T5)
Sequence of USP16 (Q9Y5T5 whole entry, looked up): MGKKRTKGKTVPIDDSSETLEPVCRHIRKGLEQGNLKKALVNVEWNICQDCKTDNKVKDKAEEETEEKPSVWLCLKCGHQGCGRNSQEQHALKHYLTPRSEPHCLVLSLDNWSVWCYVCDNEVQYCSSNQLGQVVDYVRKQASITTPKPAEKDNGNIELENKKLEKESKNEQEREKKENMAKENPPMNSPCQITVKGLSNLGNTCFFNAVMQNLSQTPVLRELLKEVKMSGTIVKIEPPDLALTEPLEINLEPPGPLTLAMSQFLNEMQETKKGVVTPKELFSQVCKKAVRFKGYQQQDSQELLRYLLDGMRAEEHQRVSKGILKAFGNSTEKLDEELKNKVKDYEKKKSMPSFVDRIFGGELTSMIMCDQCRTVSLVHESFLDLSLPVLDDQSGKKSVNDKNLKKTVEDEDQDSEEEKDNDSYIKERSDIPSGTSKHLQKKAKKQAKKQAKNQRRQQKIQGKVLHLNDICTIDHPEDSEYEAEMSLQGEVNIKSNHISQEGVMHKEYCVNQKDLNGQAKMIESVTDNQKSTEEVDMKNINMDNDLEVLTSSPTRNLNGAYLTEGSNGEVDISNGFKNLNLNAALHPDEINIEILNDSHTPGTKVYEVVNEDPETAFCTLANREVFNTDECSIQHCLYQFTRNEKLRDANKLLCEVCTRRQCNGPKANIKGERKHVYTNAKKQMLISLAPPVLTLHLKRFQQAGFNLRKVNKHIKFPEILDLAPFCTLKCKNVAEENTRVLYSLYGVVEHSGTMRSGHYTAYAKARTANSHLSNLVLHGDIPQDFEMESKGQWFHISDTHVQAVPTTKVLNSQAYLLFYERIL
How it was run: as §1

Measured: log2 ratio of Biotin-Ahx-Ub-VS probe labelling

O=C(CCl)Nc1ccc(N2CCCC2=O)cc1
inactive: OTUD6B 0.116 | OTUD7B -0.359 | PRPF8 0.162 | PSMD7 -0.145 | UCHL3 0.206 | UCHL5 -0.098 | USP10 -0.0139 | USP15 0.104 | USP16 0.0122
active: UCHL1 -1.1
